The values that follow come from PubChem BioAssay (NCI).

A short description of assay [1]: NCI Yeast Anticancer Drug Screen. Data for the rad50 strain (AID 155).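 Note: 0% = growth of vehicle-only cultures of the same strain.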 The settings on record: S. cerevisiae rad50 strain growth inhibition, stronger effect = higher value. The essentials: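 Compounds were tested on a yeast strain with an engineered DNA damage repair alteration; the reported value is growth inhibition normalised to vehicle treatment.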
The nature of assay [2]: NCI Yeast Anticancer Drug Screen. Data for the mec2-1 strain (AID 157). The settings on record: S. cerevisiae mec2-1 strain, stronger effect = higher value. The gist of the method:
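Mutant yeast (mec2-1) grown with compound; growth inhibition relative to vehicle control reported.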

Assay [3] in a line: NCI Yeast Anticancer Drug Screen. Data for the sgs1 mgt1 strain (AID 161).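 Note: 0% = growth of cultures given vehicle only.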 The settings on record: S. cerevisiae sgs1 mgt1 strain, stronger effect = higher value. The essentials:
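Growth of a repair-deficient yeast mutant was monitored after compound treatment and expressed as inhibition relative to vehicle-treated cultures.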

A short description of assay [4]: NCI Yeast Anticancer Drug Screen. Data for the bub3 strain (AID 167). The settings on record: S. cerevisiae bub3 mutant strain, stronger effect = higher value. The essentials: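 Growth of a checkpoint-deficient yeast mutant is measured after compound exposure. Values represent inhibition relative to vehicle.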
Assay [5] can be described thus: NCI Yeast Anticancer Drug Screen. Data for the mlh1 rad18 strain (AID 175). The conditions noted are these: S. cerevisiae mlh1 rad18 strain growth inhibition, stronger effect = higher value. The gist of the method: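 Genetically defined yeast (DNA repair-deficient) exposed to compounds; growth inhibition determined relative to vehicle.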
Assay [6] is described as follows: NCI Yeast Anticancer Drug Screen. Data for the cln2 rad14 strain (AID 165).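 Note: 0% = growth equal to vehicle treated cultures.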 The conditions noted are these: S. cerevisiae cln2 rad14 strain, stronger effect = higher value. The gist of the method: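 Readout is yeast growth inhibition versus vehicle-treated controls, using a strain with cln2 and rad14 alterations exposed to compound.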
The mark [7] stands for this setting: at 5.0 µM (retest, dose inferred, filed as 0.5).
[8] abbreviates: at 50.0 µM (retest, dose inferred, filed as 5.0).

Compounds without any hit were thinned out: in the full panel of roughly 79,000, 15% have a hit. Unmarked numbers belong to inactive results. The source made the active and inactive calls. Cut-off read from the data, not from the text of the source: active = growth inhibition above about 70%; inactive = the rest.

Regarding `Oc1ccc(Nc2ccc3ccccc3c2)cc1`, the growth inhibition in assay [1] (setting [7]) was 9%; in assay [1] (setting [8]), 97% (active); in assay [1] (at 50.0 µM), 97.5% (active); in assay [2] (setting [7]), -5%; in assay [2] (setting [8]), 98% (active); in assay [2] (at 50.0 µM), 98.5% (active). For the same compound, the growth inhibition is 3% in assay [3] (setting [7]); 98% (active) in assay [3] (setting [8]); 88.9% (active) in assay [3] (at 50.0 µM); -5% in assay [4] (setting [7]); 96% (active) in assay [4] (setting [8]); 98% (active) in assay [4] (at 50.0 µM). Moreover, the growth inhibition in assay [5] (setting [7]) is -1%; in assay [5] (setting [8]), 98% (active); in assay [5] (at 50.0 µM), 97.6% (active).

Consider `C=C(C)C1CC2(C)C(C)CC(O)CC2C(OC(=O)C=C(C)C)C1O` (configuration not stated), for which the growth inhibition in assay [1] (setting [7]) is 26%; in assay [1] (setting [8]), 73% (active); in assay [1] (at 50.0 µM), 78.3% (active); in assay [2] (setting [7]), 12%; in assay [2] (setting [8]) it was 58%; in assay [2] (at 50.0 µM), 69.1%. Also, the growth inhibition was 21% in assay [3] (setting [7]); 78% (active) in assay [3] (setting [8]); 79.8% (active) in assay [3] (at 50.0 µM); 17% in assay [6] (setting [7]); 25% in assay [6] (setting [8]); 47% in assay [6] (at 50.0 µM). Besides, the figures for the growth inhibition in assay [5] (setting [7]), in assay [5] (setting [8]) and in assay [5] (at 50.0 µM) were 32%, 82% (active) and 69%, respectively.

As for `CC1=NN(c2ccccc2)C(=O)C1(Br)Br`, the growth inhibition in assay [1] (setting [7]) is 37%; in assay [1] (setting [8]), 64%; in assay [1] (at 50.0 µM), 92.7% (active); in assay [2] (setting [7]) it was 44%; in assay [2] (setting [8]) it was 71% (active); in assay [2] (at 50.0 µM), 94% (active). Besides, the growth inhibition in assay [3] (setting [7]) is 23%; in assay [3] (setting [8]), 99% (active); in assay [6] (setting [7]), 43%; in assay [6] (setting [8]), 99% (active); in assay [4] (setting [7]), 49%; in assay [4] (setting [8]), 98% (active). Further, the growth inhibition was 32% in assay [5] (setting [7]), 58% in assay [5] (setting [8]) and 93.3% (active) in assay [5] (at 50.0 µM).

As for `O=C(c1ccccc1)c1cc2ccccc2oc1=O`, the growth inhibition in assay [1] (setting [7]) was 1%; in assay [1] (setting [8]) it was 71% (active); in assay [1] (at 50.0 µM), 63.1%; in assay [2] (setting [7]) it was 5%; in assay [2] (setting [8]), 35%; in assay [2] (at 50.0 µM) it was 13.3%. Moreover, the growth inhibition in assay [3] (setting [7]) is 1%; in assay [3] (setting [8]) it was 63%; in assay [3] (at 50.0 µM), 60.5%; in assay [6] (setting [7]), 4%; in assay [6] (setting [8]), 52%; in assay [6] (at 50.0 µM), 37.8%. Moreover, the growth inhibition in assay [4] (setting [7]) was -6%; in assay [4] (setting [8]), 61%; in assay [4] (at 50.0 µM) it was 10.8%; in assay [5] (setting [7]), 9%; in assay [5] (setting [8]), 81% (active); in assay [5] (at 50.0 µM) it was 79% (active).

In the case of `O=Nc1ccc2ccccc2c1O`, the growth inhibition in assay [1] (setting [7]) is -3%; in assay [1] (setting [8]) it was 64%; in assay [1] (at 50.0 µM), 85.7% (active); in assay [2] (setting [7]) it was 3%; in assay [2] (setting [8]) it was 88% (active); in assay [2] (at 50.0 µM), 89.8% (active). Further, the growth inhibition in assay [3] (setting [7]) was -6%; in assay [3] (setting [8]), 37%; in assay [3] (at 50.0 µM) it was 86.8% (active); in assay [6] (setting [7]), 25%; in assay [6] (setting [8]), 63%; in assay [6] (at 50.0 µM), 58.5%. In addition, the growth inhibition in assay [5] (setting [7]) was 14%; in assay [5] (setting [8]), 93% (active); in assay [5] (at 50.0 µM), 84% (active).

On to `Cc1cc(N/N=C/c2ccccn2)nc2ccccc12`, for which the growth inhibition was 20% in assay [1] (setting [7]); 94% (active) in assay [1] (setting [8]); 88.7% (active) in assay [1] (at 50.0 µM); 7% in assay [2] (setting [7]); 95% (active) in assay [2] (setting [8]); 92.3% (active) in assay [2] (at 50.0 µM). Further, the growth inhibition is 21% in assay [3] (setting [7]); 95% (active) in assay [3] (setting [8]); 89.8% (active) in assay [3] (at 50.0 µM); 22% in assay [6] (setting [7]); 93% (active) in assay [6] (setting [8]); 83.9% (active) in assay [6] (at 50.0 µM). Besides, the growth inhibition in assay [4] (setting [7]) is 8%; in assay [4] (setting [8]), 98% (active); in assay [4] (at 50.0 µM), 85.7% (active); in assay [5] (setting [7]) it was 11%; in assay [5] (setting [8]), 95% (active); in assay [5] (at 50.0 µM) it was 90% (active).

Take `COC1CC(C)C(OC)c2cc(O)cc(c2O)NC(=O)/C(C)=C/C=C\C(C)C(OC(N)=O)/C(C)=C\C(C)C1OC` (configuration not stated): the growth inhibition is 94% (active) in assay [1] (setting [7]); 97% (active) in assay [1] (setting [8]); 91.2% (active) in assay [1] (at 50.0 µM); 95% (active) in assay [2] (setting [7]); 97% (active) in assay [2] (setting [8]); 92.5% (active) in assay [2] (at 50.0 µM). The growth inhibition in assay [3] (setting [7]) is 97% (active); in assay [3] (setting [8]), 98% (active); in assay [3] (at 50.0 µM), 91.3% (active); in assay [6] (setting [7]) it was 88% (active); in assay [6] (setting [8]), 95% (active); in assay [6] (at 50.0 µM), 89.8% (active). The growth inhibition in assay [4] (setting [7]) was 97% (active); in assay [4] (setting [8]), 98% (active); in assay [4] (at 50.0 µM) it was 90.7% (active); in assay [5] (setting [7]), 96% (active); in assay [5] (setting [8]), 97% (active); in assay [5] (at 50.0 µM) it was 90% (active).

Regarding `c1ccc2sc(SSN3CC4CCC(CC4)C3)nc2c1`, the growth inhibition in assay [1] (setting [7]) was 37%; in assay [1] (setting [8]), 91% (active); in assay [1] (at 50.0 µM), 56.6%; in assay [2] (setting [7]), 19%; in assay [2] (setting [8]), 93% (active); in assay [2] (at 50.0 µM) it was 80.8% (active). Besides, the growth inhibition is 75% (active) in assay [3] (setting [7]); 97% (active) in assay [3] (setting [8]); 86.4% (active) in assay [3] (at 50.0 µM); 38% in assay [6] (setting [7]); 89% (active) in assay [6] (setting [8]); 21.6% in assay [6] (at 50.0 µM). Besides, the growth inhibition in assay [4] (setting [7]) was 55%; in assay [4] (setting [8]), 96% (active); in assay [4] (at 50.0 µM), 83.7% (active); in assay [5] (setting [7]), 19%; in assay [5] (setting [8]) it was 89% (active); in assay [5] (at 50.0 µM), 80.7% (active).

Take `O=[N+]([O-])c1ccc(C(Br)c2ccc([N+](=O)[O-])cc2)cc1`: the growth inhibition in assay [1] (setting [7]) is 42%; in assay [1] (setting [8]), 97% (active); in assay [1] (at 50.0 µM), 99.8% (active); in assay [2] (setting [7]), 29%; in assay [2] (setting [8]), 100% (active); in assay [2] (at 50.0 µM) it was 99.8% (active). Further, the growth inhibition in assay [3] (setting [7]) was 65%; in assay [3] (setting [8]), 100% (active); in assay [3] (at 50.0 µM) it was 99.8% (active); in assay [6] (setting [7]), 22%; in assay [6] (setting [8]), 99% (active); in assay [6] (at 50.0 µM), 99.7% (active). The growth inhibition in assay [5] (setting [7]) was 54%; in assay [5] (setting [8]), 99% (active); in assay [5] (at 50.0 µM), 99.7% (active).

Regarding `Nc1cc(-c2ccccc2)ccc1O`, the growth inhibition in assay [1] (setting [7]) is 5%; in assay [1] (setting [8]), 63%; in assay [1] (at 50.0 µM), 98.7% (active); in assay [2] (setting [7]) it was -2%; in assay [2] (setting [8]) it was 80% (active); in assay [2] (at 50.0 µM) it was 97.9% (active). Further, the growth inhibition in assay [3] (setting [7]) is 5%; in assay [3] (setting [8]), 37%; in assay [3] (at 50.0 µM) it was 93.6% (active); in assay [6] (setting [7]) it was -3%; in assay [6] (setting [8]), 6%; in assay [6] (at 50.0 µM), 79.1% (active). Further, the growth inhibition in assay [5] (setting [7]) is 8%; in assay [5] (setting [8]), 89% (active); in assay [5] (at 50.0 µM) it was 99.5% (active).

`CC1=C(C2=C(C)C(=O)C(=O)c3cc(C)ccc32)c2ccc(C)cc2C(=O)C1=O`: the growth inhibition in assay [1] (setting [7]) was 89% (active); in assay [1] (setting [8]), 98% (active); in assay [1] (at 50.0 µM) it was 86.7% (active); in assay [2] (setting [7]), 95% (active); in assay [2] (setting [8]), 99% (active); in assay [2] (at 50.0 µM) it was 91.5% (active). Besides, the growth inhibition is 98% (active) in assay [3] (setting [7]); 99% (active) in assay [3] (setting [8]); 91.8% (active) in assay [3] (at 50.0 µM); 98% (active) in assay [4] (setting [7]); 99% (active) in assay [4] (setting [8]); 90.9% (active) in assay [4] (at 50.0 µM). The growth inhibition is 97% (active) in assay [5] (setting [7]), 99% (active) in assay [5] (setting [8]) and 91% (active) in assay [5] (at 50.0 µM).
